# Test results as given in PubChem BioAssay AID504847 (National Center for Advancing Translational Sciences (NCATS), 2011).
# Several values for one entry are separate records, joined by “and”; a condition that tells them apart may be missing. Equal values may be shown once. Hit rate of the full screen: of about 400,000 compounds, about 3,700 (0.93%) were called active. Not shown: some 3% with an inconclusive outcome. The sample as a whole holds a higher share of actives than the screen did. Some compounds were tested as several samples or in several runs, with calls that do not always agree. A number with no mark means an inactive call. Calls come from the whole dose curve; as a rule, active = well fitted inhibition curve with a large enough effect; inconclusive = small, poorly fitted or top-dose-only effect, or another doubt; inactive = no such curve, though single readings can be large or run the other way.
# Target: Vitamin D3 receptor (Homo sapiens) (UniProt P11473)
# Sequence (P11473 whole entry, looked up): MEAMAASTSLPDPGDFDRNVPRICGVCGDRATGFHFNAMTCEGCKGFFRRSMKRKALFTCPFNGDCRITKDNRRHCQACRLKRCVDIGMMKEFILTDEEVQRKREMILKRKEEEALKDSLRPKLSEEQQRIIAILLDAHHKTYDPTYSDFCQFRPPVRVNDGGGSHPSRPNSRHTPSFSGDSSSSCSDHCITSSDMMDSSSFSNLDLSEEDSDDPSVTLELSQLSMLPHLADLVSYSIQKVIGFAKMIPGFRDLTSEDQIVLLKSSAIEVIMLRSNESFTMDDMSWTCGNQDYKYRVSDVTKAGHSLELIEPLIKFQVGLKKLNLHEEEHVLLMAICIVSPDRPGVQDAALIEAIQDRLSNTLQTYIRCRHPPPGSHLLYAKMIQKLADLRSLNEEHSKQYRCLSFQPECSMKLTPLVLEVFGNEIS
# Assay: Inhibitors of the vitamin D receptor (VDR): qHTS
# Details: VDR-SRC2-3 peptide fluorescence polarization, 2 h; max response, negative = inhibition: active compounds read low
# Excerpt: The vitamin D receptor (VDR) is a ligand-activated transcription factor and is partially responsible for the regulation of the endocrine system. This includes the transcriptional regulation of genes involved in the production of the parathyroid hormone (PTH) and the regulation of the blood calcium level. High levels of PHT can cause hypercalcemia in the case of primary and tertiary hyperparathyroidism. The VDR-mediated gene regulation, activated by its ligand 1,25-dihydroxyvitamin D3 (1,25-(OH)2D3), is governed by the recruitment of coactivators. Our hypothesis is that small molecules, with the ability to inhibit the interaction between VDR and certain coactivators, are able to selectively modulate VDR-mediated transcription. Our long term objective is the application these VDR-coactivator inhibitors to study the role of VDR-coactivator binding for specific VDR regulated genes. Ultimately, these molecules can be developed into new treatments for hypercalcemic hyperparathyroidism. No small molecule or non-peptide inhibitors are known for the VDR-coactivator interaction.
# In a collaboration between the University of Wisconsin, Milwaukee and the NIH Chemical Genomics Center (NCGC) a HTS-compatible enzymatic assay was developed. The assay uses fluorescence polarization as its read-out to measure the inhibition between VDR and coregulator peptide SRC2-3 exerted by small molecules. This assay was used to screen the NIH Molecular Libraries Small Molecule Repository (MLSMR).
# NIH Chemical Genomics Center [NCGC]
# NIH Molecular Libraries Probe Centers Network [MLPCN]
# Assay Submitter (PI): Alexander Arnold, University of Wilwaukee
# Both solutions are kept at 4 deg C and protected from light and dispensed using a Kalypsys dispenser. Then 23nl of compounds and controls are added with Kalypsys pintool. […] Plate is centrifuged at 1000 RPM for 15 seconds to remove any residual bubbles. The plate is then incubate at ambient room temperature for 2 hours.
# % is set by controls: 0 for no effect and ±100 for the full control effect; potency is the fitted concentration of half-maximal effect.
Structure (SMILES),Potency,"max response, negative = inhibition"
CCC(=O)c1ccc(OCC(=O)N2CCN(CC(=O)Nc3ccc(C)cc3)CC2)cc1,,0.567%
C=CCN1CCC2(C)c3cc(O)ccc3CC1[C@@H]2C (stereo not given in full),,1.58%
COc1ccccc1-c1[se]c2ccccc2c1I,,-10.1%
C[C@H]1CC[C@@]2(NC1)O[C@@H]1C[C@H]3[C@@H]4CC=C5C[C@@H](O)CC[C@]5(C)[C@@H]4CC[C@]3(C)[C@@H]1[C@@H]2C,,-0.658%
N#CC(C#N)=Cc1cc(O)c(O)c([N+](=O)[O-])c1,44.7 µM (active),
Cc1ccc(NC(=O)N(Cc2ccc3c(c2)OCO3)C2CCN(Cc3ccccc3)CC2)cc1F,,4.08%
CNC(C)[C@@H](O)c1ccccc1 (stereo not given in full),,2.28%
CC(C)(O)c1[se]c2ccccc2c1I,,-15.8%
c1csc(CN2CC3(CCNCC3)C2)n1,,2.29%
CCCCC/C=C\C/C=C\C/C=C\C/C=C\CCCCCC(=O)NCCO,35.5 µM (active),17.7% and -2.94% and 0.308%
CCCCC/C=C\C/C=C\C/C=C\C=C\[C@H](CCCC(=O)O)OO,,7.28% and 4.32%
CCN1C[C@]2(C)CC[C@H](O)[C@@]34[C@@H]5CC6[C@@H](OC)C[C@@](O)([C@@H]5[C@@H]6O)[C@H](C[C@@H]23)[C@H]14,,0.208%
CC[N+](C)(CC)CCC[n+]1c(-c2ccccc2)c2cc(N)ccc2c2ccc(N)cc21,8.91 µM (active),
CCCCCCCCCCCCN=C(N)N,,6.41%
NC[C@H](O)c1ccc(O)cc1,,6.55%
C=CCN1C(=O)NC(=O)/C(=C/c2ccc(OCC(=O)Nc3ccc(C)cc3)cc2)C1=O,70.8 µM (active),
CCC(C)C(=O)O[C@@H]1C[C@@]2(C)C(c3ccoc3)OC(=O)CC23OC2(C)O[C@@]14[C@@]1(C)C(CC(=O)OC)C5(C)CC1(O)C(O)(C5OC(=O)C1(C)OC1C)C(OC(C)=O)[C@@]34O2 (stereo not given in full),,-0.0436%
Nc1ccc(-c2ccc(N)c(N)c2)cc1N,,7.8%
C[C@@H]1C[C@@H]2O[C@H]2/C=C\C=C\C(=O)Cc2c(Cl)c(O)cc(O)c2C(=O)O1,,-4.25%
CC[C@@H]1CN2CC[C@@H]1C[C@H]2[C@H](O)c1ccnc2ccc(OC)cc12,,3.71%
C=CCN1CCC23c4c5ccc(O)c4O[C@H]2C(=O)CC[C@@]3(O)C1C5 (stereo not given in full),,-0.103% and 4.39%
O=C1NC(=O)N(c2ccccc2)C(=O)/C1=C/c1ccc([N+](=O)[O-])s1,50.1 µM (active),

Structure (SMILES),Potency,"max response, negative = inhibition"
CCN1C[C@]2(COC)C(O)C[C@H](OC)[C@@]34C5C[C@]6(O)C(OC)C(O)[C@](OC(C)=O)(C5C6OC(=O)c5ccccc5)C(C(OC)C23)C14 (stereo not given in full),,4.87%
Cc1ncsc1CCCl,,-5.72% and -13.2% and 18.1%
CCCCCCCCCCCCCC(=O)O[C@@H]1[C@@H](C)[C@@]2(O)[C@@H](C=C(CO)C[C@]3(O)C(=O)C(C)=C[C@@H]23)[C@@H]2C(C)(C)[C@]12OC(C)=O,,3.48%
CCCCC/C=C\C/C=C\C/C=C\CCCCCCC(=O)NCCO,,-6.07% and 11.4% and 0.788%
CC(=O)OC1C2(CC3N4C(=O)C5(CO)SSC4(CC31O)C(=O)N5C)OC(C)C(C)(C)C2=O (stereo not given),39.8 µM (active),
COc1ccc(C2Oc3c(I)c(OC)cc(OC)c3CC2O)cc1OC (stereo not given),,-4.29%
C[C@]12O[C@H](C[C@@]1(O)C(=O)O)n1c3ccccc3c3c4c(c5c6ccccc6n2c5c31)CNC4=O,,0.321%
CC[N+]1(CCOC(=O)C(O)(c2ccccc2)c2ccccc2)CCCCC1,,4.12%
COC([CH2][Hg])CNC(=O)c1ccccc1OCC(=O)O (stereo not given),5.62 µM (active),
Cc1ccnc(-n2c(C)cc(/C=C3\C(=O)NC(=S)N(C)C3=O)c2C)c1,39.8 µM (active),
NS(=O)(=O)c1ccc(CCNC(=O)c2ccc(Cl)c(S(=O)(=O)N3CCCCCC3)c2)cc1,,6.51%
CC(=O)c1c(O)c(C)c(O)c(Cc2c(O)c3c(c(C(=O)/C=C/c4ccccc4)c2O)OC(C)(C)C=C3)c1O,14.1 µM (active) and 8.91 µM (active) and 39.8 µM (active),
CO[C@@H]1C[C@@H](C[C@H]2CC[C@H](C)[C@@H]([C@@H](C)C(=O)O)O2)O[C@]2(O[C@](C)([C@H]3CC[C@@](C)(C4OC([C@H]5O[C@@](O)(CO)[C@H](C)C[C@@H]5C)C[C@@H]4C)O3)C[C@H]2C)[C@@H]1C (stereo not given in full),,10.2%
Cc1cccc2c3c(ccc12)C1=C(C(=O)C3=O)C(C)CO1 (stereo not given),5.62 µM (active),
O=C1CCc2cccc3c2N1CC3,,-0.897%
Cc1cc(C=C2C(=O)NC(=O)NC2=O)c(C)n1-c1ccncc1,,-27.9%
CN1CCCC(=C(c2cccs2)c2cccs2)C1,,3.88%
CC(C)(Cc1c[nH]c2ccc(Cl)cc12)NCCOc1ccccc1OCC1CC1,,-1.04% and 2.67%
CC(=O)c1c(O)c(C)c(O)c(Cc2c(O)c3c(c(C(=O)/C=C\c4ccccc4)c2O)OC(C)(C)C=C3)c1O,35.5 µM (active),
O=P1(Oc2ccccc2)CC(O)C(O)C(COCc2ccccc2)O1 (stereo not given),,-0.629%
COc1cc2c(cc1OC)[C@@H]1C(=O)c3ccc(O)c(CC=C(C)C)c3OC1CO2 (stereo not given in full),,10.7%
Cc1ccc(-n2c(/C=C/c3cccc(C(F)(F)F)c3)nc3ccccc3c2=O)cc1,,9.47%
